Data on 49 compounds can be found in PubChem BioAssay AID651815 (National Center for Advancing Translational Sciences (NCATS), 2012).

Structures are written as SMILES. Hit rate of the full screen: of about 2,100 compounds, about 1,100 (52%) were called active. Inconclusive results (about 29%) are left out. Calls come from the whole dose curve; as a rule, active = well fitted inhibition curve with a large enough effect; inconclusive = small, poorly fitted or top-dose-only effect; inactive = no such curve, though single readings can be large or run the other way. The set was probably picked from earlier hits. The list shows a part of the results.
% is set by controls: 0 for no effect and ±100 for the full control effect; potency is the fitted concentration of half-maximal effect.

Sequence of DNA dC->dU-editing enzyme APOBEC-3F (Homo sapiens) (Q8IUX4 whole entry, looked up): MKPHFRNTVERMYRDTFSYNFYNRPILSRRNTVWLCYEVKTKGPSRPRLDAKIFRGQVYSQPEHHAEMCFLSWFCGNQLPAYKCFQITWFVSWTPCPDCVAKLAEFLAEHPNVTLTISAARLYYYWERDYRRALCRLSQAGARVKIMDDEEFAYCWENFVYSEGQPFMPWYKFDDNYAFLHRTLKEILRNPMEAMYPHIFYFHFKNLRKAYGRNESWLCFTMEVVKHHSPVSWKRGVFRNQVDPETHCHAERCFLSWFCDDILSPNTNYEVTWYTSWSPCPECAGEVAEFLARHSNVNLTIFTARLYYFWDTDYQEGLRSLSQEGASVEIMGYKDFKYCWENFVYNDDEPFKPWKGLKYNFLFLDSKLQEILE

This experiment addresses DNA dC->dU-editing enzyme APOBEC-3F (Homo sapiens) (UniProt Q8IUX4). As to the kind of experiment: qHTS for inhibitors of Vif-A3F interactions: Cherry picks counterscreen. Note: nearly all actives have a fitted effect of over 65% in size. Conditions: HeLa A3F-eYFP/Vif cells, eYFP fluorescence, 24 h; series mostly up to 46.1 µM; activity, negative = inhibitor: at the top concentration. The source says: The recent discovery and characterization of host restriction factors, which provide a potent defense to invading retroviruses, has provided new targets for antiviral drug development. APOBEC3G (A3G) and APOBEC3F (A3F) are potent cytidine deaminases that block HIV-1 replication; HIV-1 expresses the Vif protein, which counteracts A3G and A3F by binding to them and inducing their proteasomal degradation. The Vif-A3G and Vif-A3F interactions provide two potential targets for development of small molecules which can interfere with the ability of Vif to degrade A3G or A3F. […] To identify inhibitors that can interfere with Vif mediated degradation of A3G and A3F, we have developed Hela cell lines that stably express A3G or A3F tagged with eYFP at the C-terminal end (A3G-eYFP or A3F-eYFP, respectively) and Vif. In the absence of an inhibitor, Vif induces degradation of A3G-eYFP and A3F-eYFP, and the cells are not fluorescent. In the presence of an inhibitor, it is expected that Vif will be unable to degrade A3G-eYFP and/or A3F-eYFP, resulting in an increase in yellow fluorescence. In this counterscreen assay, Vif A3F was screened against the cherry picks ordered from the MLSMR. NIH Chemical Genomics Center [NCGC] NIH Molecular Libraries Probe Centers Network [MLPCN] MLPCN Grant: MH093245 Assay Submitter (PI): Vinay Pathak, National Cancer Institute
A3F-Vif cells were harvested from T225 flask and resuspended in phenol free OPTI-MEM medium with 5% FBS. Then 5 uL of 140,000 cells/mL resuspended cells was dispensed into each well of low base Aurora COC 1,536-well plates (black walled, clear bottom) using a Multidrop Combi dispenser. After overnight culture at 37 deg C with 5% CO2, a total of 23 nL of compounds at 5 selected concentrations from the NPC or positive control (2 mM stock of MG132) in DMSO was transferred to each well of the assay plate using a pintool (Kalypsys, San Diego, CA), and the plates were further incubated at 37 deg C with 5% CO2 for 24 hours. After that, the plates were measured on Acumen Explorer (TTP Lab Tech). The fluorescence was detected by 488 nm/Ex and […].
A general note: Quantitative high-throughput screening tests each substance at several concentrations.
On to `CCNc1cc(N2CCN(C3CCCCC3)CC2)c2noc3c2c1C(=O)c1ccccc1-3`, for which the Potency was 13 µM (active).
On to `O=C1c2ccccc2-c2onc3c(N4CCN(C5CCCCC5)CC4)cc(NCCO)c1c23`, for which the Potency is 5.8 µM (active).
Same read-out and setting: under `COc1cc(/C=C2/SC(=Nc3ccc(O)cc3)NC2=O)ccc1O` stands 13 µM (active); under `CCOC(=O)c1cc(-c2ccccc2)sc1NC(=S)Nc1cc(C)ccn1`, 18.4 µM (active).
With `N#C/C(=C\c1ccc(C(=O)O)cc1)c1nc2sc3c(c2c(=O)[nH]1)CCCC3`, the “activity, negative = inhibitor” value is -7.1% (inactive).
For the compound `Cc1ccc(NC(=S)N=Nc2c(O)n(C)c3ccc(S(=O)(=O)N4CCOCC4)cc23)cc1`, the “activity, negative = inhibitor” value was 7.68% (inactive).
With `O=C(/C=C/c1ccncc1)c1cc(Cl)ccc1O`, the “activity, negative = inhibitor” value is -16.9% (inactive).
Turning to `CCn1c(CNC(=O)C23CC4CC(CC(C4)C2)C3)nnc1SCC(=O)Nc1ccc(OC)cc1`, the “activity, negative = inhibitor” value was 0.0525% (inactive).
On the same count and under the same terms, under `COc1ccc(NC(=O)CN2C(=O)C3(SCC(=O)N3c3ccccc3)c3ccccc32)cc1Cl` (centres undefined) stands 0.792% (inactive).
As for `COc1ccc2c(C)cc(SCC(=O)N(C)C3CCS(=O)(=O)C3)nc2c1` (centres undefined), the “activity, negative = inhibitor” value was -25.5% (inactive).
`N#Cc1c(C(F)(F)F)cc(-c2cccs2)nc1SCC(=O)Nc1cccc(Cl)c1`: the “activity, negative = inhibitor” value is -0.0178% (inactive).
For `CCOC(=O)c1c(-c2ccc(OC)cc2)csc1/N=C/C1C(=O)CCCC1=O`, the “activity, negative = inhibitor” value is -17.2% (inactive).
Regarding `COc1ccc(N2CC(C(=O)N/N=C/c3ccc(C)cc3)CC2=O)cc1` (centres undefined), the Potency was 3.53 µM (active).
Turning to `Cc1ccc(C(=O)NC2c3ccccc3-c3ccccc32)cc1`, the Potency is 3.96 µM (active).
The same measure, in the same setting: as for `O=C(NCc1cccc(F)c1)c1cccc2c1C(=O)c1ccc(N3CCCC3)cc1S2(=O)=O`, the figure is 17.7 µM (active).
Same read-out and setting: under `CCCC1=Nc2cc(C(=O)NCc3ccco3)ccc2Sc2ccccc21` stands 1.98 µM (active).
On to `CC(=O)c1cccc(-c2ccnc3c2CC(C(=O)NCC2CCOCC2)O3)c1` (centres undefined), for which the Potency is 4.44 µM (active).
Same read-out and setting: as for `O=C(C[C@@H]1C/C=C/CC[C@H](Cc2ccc(F)cc2)C(=O)OC[C@@H](Cc2ccccc2)NC1=O)N[C@H](CO)Cc1ccccc1`, the figure is 16.4 µM (active); as for `COc1ccc(S(=O)(=O)Nc2cccc3ccccc23)cc1`, 10.3 µM (active).
On the same count and under the same terms, under `COc1ccc(-c2nnc(SCC(=O)NCc3ccccc3)nc2-c2ccc(OC)c(OC)c2)cc1OC` stands 5.17 µM (active); under `Cc1ccccc1-n1c(/C=C/c2c(C)n(C)c3ccccc23)nc2ccccc2c1=O`, 18.4 µM (active); under `Nc1ccccc1/C=C/c1ccnc2ccccc12`, 16.4 µM (active).
As to `O=C(c1[nH]c(C(F)(F)F)nc1-c1ccccc1)N1CCN(c2ccccc2)CC1`, the Potency was 2.23 µM (active).
Same read-out and setting: as for `COc1ccc(C(=O)c2sc3nc(-c4ccc(C)cc4)cc(C(F)(F)F)c3c2N)cc1`, the figure is 5.17 µM (active); as for `COc1ccc(OC)c(-c2cc(-c3cccnc3)nc(N)c2C#N)c1`, 3.53 µM (active).
With `CCN(CC)c1ccc2cc(-c3nc(-c4cccs4)no3)c(=O)oc2c1`, the Potency was 0.291 µM (active).
Still for that read-out and setting: as for `COC(=O)C1C2CC3c4[nH]c5cc(OC)ccc5c4CCN3CC2CC(OC(=O)CC(C)=O)C1OC` (centres undefined), the figure is 18.4 µM (active).
As for `C=CCNC(=S)N/N=C(\C)c1ccc(OC)cc1`, the “activity, negative = inhibitor” value was -23.5% (inactive).
Still for that read-out and setting: under `O=C1c2cccc3c(N4CCCCC4)ccc(c23)C(=O)N1c1ccc(O)cc1` stands 36.7% [at 36.9 µM] (inactive).
With `COc1ccccc1-c1noc(-c2ccc(NCc3ccco3)c([N+](=O)[O-])c2)n1`, the Potency was 18.4 µM (active).
Still for that read-out and setting: as for `CC(C)CN(CC(C)C)c1ccc(/C=C/c2ccnc3ccccc23)cc1`, the figure is 20.6 µM (active); as for `CCn1c(SCC(=O)c2c[nH]c3ccccc23)nnc1-c1cccs1`, 18.4 µM (active).
On to `CCc1nc(Nc2ccc3nccnc3c2)c2oc3ccccc3c2n1`, for which the Potency is 23.1 µM (active).
As to `CC(=O)Oc1ccc(N2C(=O)c3cccc4c([N+](=O)[O-])ccc(c34)C2=O)cc1`, the “activity, negative = inhibitor” value is 22.2% (inactive).
With `O=C1CC(c2cc(Br)ccc2F)c2cc3c(cc2N1)CCC3` (centres undefined), the Potency is 1.12 µM (active).
As for `COc1cccc(CNCCSc2nnnn2C)c1OCc1ccc(F)cc1`, the “activity, negative = inhibitor” value is -0.36% (inactive).
Consider `Clc1ccc(/C=N/NC2=Nc3cccc4cccc2c34)cc1`, for which the Potency is 18.4 µM (active).
As for `Cn1nnc2c[n+](CC(=O)c3ccc(Cl)cc3)cc(Br)c21`, the Potency is 17.7 µM (active).
On to `CCOC(=O)c1cc2n(c1/N=C/N(C)C)-c1ccccc1C2=O`, for which the Potency was 18.4 µM (active).
Consider `COc1cccc(-c2ccc3c(N)c(C(=O)c4ccc(Cl)cc4)sc3n2)c1`, for which the Potency was 16.4 µM (active).
Still for that read-out and setting: under `Cc1ccc(NC(=O)/C(C#N)=C\c2ccc(-c3ccc(Cl)cc3)o2)c(C)c1` stands 13 µM (active); under `CC(=O)c1cc(NC(=O)c2ccc(C)cc2)c(=O)oc1/C=C/N(C)C`, 11.6 µM (active).
With `CCN(CC)c1ccc(C=NNc2ccc([N+](=O)[O-])cn2)cc1`, the Potency was 10.3 µM (active).
Still for that read-out and setting: as for `Cc1ccc(CNC(=O)c2cccc(Nc3nc4ccccc4n4nnnc34)c2)cc1`, the figure is 20.6 µM (active).
Take `CCN1C(=O)/C(=C2/Sc3ccc(OC)cc3N2C)SC1=Nc1cccc(O)c1`: the Potency is 17.7 µM (active).
Consider `COc1cc(Nc2nc3ccccc3n3nnnc23)cc(OC)c1OC`, for which the Potency was 13 µM (active).
For `Cc1cc(C)cc(Oc2nc(C(F)(F)F)nc3ccccc23)c1`, the Potency was 11.2 µM (active).
Consider `N#Cc1ccc(-c2cccnc2)nc1SCC(=O)c1ccccc1`, for which the Potency was 2.91 µM (active).
Same read-out and setting: under `O=C(NCc1cccs1)C1CCN(c2ccc(S(=O)(=O)N3CCOCC3)cc2Cl)CC1` stands 2.8 µM (active).
